# Unmarked numbers belong to inactive results.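 How the source made its calls: active = MAPPIT score above the 99th percentile of random reference set scores in the same batch; inactive = at or below it.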
# Legend:
# Assay in all cases: MAPPIT interaction score (arbitrary units); higher = stronger binary interaction signal, active = hit call of the paper
# [1] = biological target: Zpr1; conditions: MAPPIT configuration: N-N; pair source set: Finley_Y2H
# [2] = biological target: sinah; conditions: MAPPIT configuration: N-N; pair source set: Lit-BS-16
# [3] = biological target: Zif; conditions: MAPPIT configuration: N-N; pair source set: screen_2
# [4] = biological target: Vsx1; conditions: MAPPIT configuration: N-C; pair source set: screen_3
# [5] = biological target: U4-U6-60K; conditions: MAPPIT configuration: N-N; pair source set: DPIM
# [6] = biological target: Usp16-45; conditions: MAPPIT configuration: N-N; pair source set: Curagen_low_conf
# [7] = biological target: Vha13; conditions: MAPPIT configuration: N-C; pair source set: screen_4
# [8] = biological target: Vps51; conditions: MAPPIT configuration: N-N; pair source set: screen_2
# [9] = biological target: Xbp1; conditions: MAPPIT configuration: N-N; pair source set: Curagen_low_conf
# [10] = biological target: Vps24; conditions: MAPPIT configuration: N-N; pair source set: Curagen_high_conf
# [11] = biological target: Uba4; conditions: MAPPIT configuration: N-N; pair source set: Curagen_high_conf
# [12] = biological target: Uba5; conditions: pair source set: RRS
# [13] = biological target: Yp2; conditions: MAPPIT configuration: N-N; pair source set: Curagen_high_conf
# [14] = biological target: Vti1a; conditions: MAPPIT configuration: N-N; pair source set: Curagen_high_conf
# [15] = biological target: Yif1; conditions: MAPPIT configuration: N-N; pair source set: RRS
# 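Further: HEK293T cells with Epo stimulation, STAT-responsive firefly luciferase reporter, fold induction versus unstimulated cells divided by the larger fold induction of two negative controls lacking either bait or prey.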
binder,measurement,setting,value
esn (protein) MQQAPQQQQHPHPPSSSYYTQTESELLQIEAGGTGLTFASHSQRPESAISQVASTAHLDVPSAASSGSGGSAVSGGSGGAPESAGRFVSPLQRRHCQPPSHLPLNSVASPLRTASYKSAAAVAGHGFHHSHHQQLDFQRNSQSDDDSGCALEEYTWVPPGLRPDQVRLYFSQLPDDKVPYVNSPGEKYRVKQLLHQLPPQDNEVRYCHSLSDEERKELRIFSAQRKREALGRGAVRLLSDERPCKGCEEPLSGGDIVVFAQRLGAQLCWHPGCFVCSVCKELLVDLIYFQRDGNLYCGRHHAETQKPRCSACDEIIFSDECTEAEGRTWHMKHFACQECEHQLGGQRYIMREGKPYCLACFDTMFAEYCDYCGEVIGVDQGQMSHDGQHWHATDQCFSCCTCRCSLLGRPFLPRRGTIYCSIACSKGEPPTPSDTSSGPQLRPTHRASTSSQIAKSPRRGGERERDPGRKAHHGHPKATGSAGDLLERQERQRMEAAGVADLLLGGGVPGMPRPAHPPPIDLTELGISLDNICAGDKSIFGDTQTLTNSMPDMLLSKADDSHSYQSIDKINLNSPSNSDLTQSTQELANELELDNEPVRELPHDGYEQLFANNRNQEHPAEQYDDEQLDNRPMKEVRFHSVQDTMSRSKSYTDNSNARRRRRRRNQSRSSSEMQINQTNLRLHNAQTQVGTTPLNLLNNLDNCDVASICSTCSSSSSSDMDDYVYRLPARKHYGGVRVAYVPNDALAYERKKKMAQDSSLAPGAGNASVGGAPAIMHESKNCTIS,MAPPIT interaction score,[1],0.202
same,MAPPIT interaction score,[2],3.43 (active)
eIF4E1 (protein) MQSDFHRMKNFANPKSMFKTSAPSTEQGRPEPPTSAAAPAEAKDVKPKEDPQETGEPAGNTATTTAPAGDDAVRTEHLYKHPLMNVWTLWYLENDRSKSWEDMQNEITSFDTVEDFWSLYNHIKPPSEIKLGSDYSLFKKNIRPMWEDAANKQGGRWVITLNKSSKTDLDNLWLDVLLCLIGEAFDHSDQICGAVINIRGKSNKISIWTADGNNEEAALEIGHKLRDALRLGRNNSLQYQLHKDTMVKQGSNVKSIYTL,MAPPIT interaction score,[3],-0.101
Mst87F (protein) MCCGPCGPCCGPCCGPCCGPCGPCGGGCGPCYGPNVCGPCYACGPCGGCYCGYPCC,MAPPIT interaction score,[4],0.606
CG2034 (protein) MLSNLVVTKQKVVLVIDELNRERIAPKFIGSLLHEQGQGADTIKALPTGVSLKHVATFEALIDKYANNNTGSTTDSNSTGFNVILPTLADLLCYQTPAFIFGFLNRLRRSDNVRRVFLWASPQHLQDPHADYILAGCEYLAELVLRLESDKLLSLISRKPGGGVSNRRYSCEVSKTQFKVTPLDGGLPAGASPKQPSPEAEQTTEPASSTFKIELDEDEVLARNALTLPYERTSEPSEGNIIYTPDADDDFDEEDPDEDLCI,MAPPIT interaction score,[5],0.24
AdSS (protein) MSASATNGTHYEQLHQGRTKMYKSKVDVVLGAQWGDEGKGKVVDMLASDVDIVCRCQGGNNAGHTVVANGTEFDFHLLPSGVVNEKCVSVIGNGVVIHLPSLFDEVLKNEAKGLQHLENRLIISDRAHLVFDFHQHVDGMQEAEKGGKSLGTTKKGIGPAYSSKATRNGIRVGELLGDFNLFSEKFKSIVATHVRLFPSINVDVEAELARYKDYADKVRPYVKDTICFLHTALRNGKTILVEGANAAMLDIDFGTYPYVTSSNCSIGGVLTGLGLPPQTIGEVIGVVKAYTTRVGDGPFPTEQLNDIGDLLQTRGFEVGVTTKRKRRCGWLDIPLLKYTSLVNGYTCICLTKLDILDTLPEIKVAVAYKKPNGEKLDHFPGTIAELGNIEVEYAVLPGWQTSTEEVRNFKELPENAQSYVRLLESELSVPVRWVGVGKGRESIINVH,MAPPIT interaction score,[6],1.38
Vha26 (protein) MALSDADVQKQIKHMMAFIEQEANEKAEEIDAKAEEEFNIEKGRLVQQQRLKIMEYYEKKEKQVELQKKIQSSNMLNQARLKVLKVREDHVSSVLDDARKRLGEVTKNQSEYETVLTKLIVQGLFQIMEPKVILRCREVDVPLVRNVLPAAVEQYKAQINQNVELFIDEKDFLSADTCGGVELLALNGRIKVPNTLESRLDLISQQLVPEIRNALFGRNVNRKFTD,MAPPIT interaction score,[7],1.21
Dpy-30L1 (protein) MEAKTDAPISPAPTTNPPAEAGKEPNASSNAQANPTAAPGAPPSGAIAVGQSTNPVAQQQQQPAVAKKPSSETNNMPTRQYLDQTVAPVLLHGMQALARERPTDPIQFLASYLLKHSNGCDENNASAAAVDNNS,MAPPIT interaction score,[8],1.49
Ubc2 (protein) MSSTPAAGSAAEVATSSATSNAPSAPSTTASNVSNTSQPTTAGTPQARGGRGSNANGGASGSNAGGGDEPRKEAKTTPRISRALGTSAKRIQKELAEITLDPPPNCSAGPKGDNLYEWVSTILGPPGSVYEGGVFFLDIHFSPEYPFKPPKVTFRTRIYHCNINSQGVICLDILKDNWSPALTISKVLLSICSLLTDCNPADPLVGSIATQYLQNREEHDRIARLWTKRYAT,MAPPIT interaction score,[9],-0.108
shrb (protein) MSFFGKMFGGKKEVAPTTGEAIQKLRETENMLIKKQEFLEAKIEDELNIARKNASKNKRVALQALKKKKRLEKQLQQIDGTLSTIEMQREALESANTNTAVLTTMKNAADALKRAHQNMDVDKVHDMMDDIAEQQDVAREISDAISNPVAFGADLDDEDLERELDELEQENFDKEIIGIPEPTPTLPEAPTEDLPEKAKEKKKATTTTAVEDDDDPDMKQLLSWSN,MAPPIT interaction score,[10],0.054
Coa8 (protein) MNKCFRCQPRISLFQFSLPRCYAAVQPGCPPPQEKPVVGLPHKPDPKTVKCDYIGPPDAQSNLRPYVRHYGDEETRLARSLRLKRIEVEAWNTDFWTKHNKRFYEEKEDFIRLHKESGTSEVSADQMSHFYKAFLDKNWRIHIMYNISWYLKNFDILTLAAAVQLQRLLALAKRRS,MAPPIT interaction score,[11],2.52 (active)
htl (protein) MAAAWSWRASHSTITMTSGSLVVLFLLLSIWQPAVQVEGRRQMANSQEMIKDHLGARSQNKTPAITNNANQSSTSSADLDDGAADDDDNKADLPVNVSSKPYWRNPKKMSFLQTRPSGSLLTLNCHALGNPEPNITWYRNGTVDWTRGYGSLKRNRWTLTMEDLVPGDCGNYTCKVCNSLGCIRHDTQVIVSDRVNHKPILMTGPLNLTLVVNSTGSMHCKYLSDLTSKKAWIFVPCHGMTNCSNNRSIIAEDKDQLDFVNVRMEQEGWYTCVESNSLGQSNSTAYLRVVRSLHVLEAGVASGSLHSTSFVYIFVFGGLIFIFMTTLFVFYAIRKMKHEKVLKQRIETVHQWTKKVIIFKPEGGGDSSGSMDTMIMPVVRIQKQRTTVLQNGNEPAPFNEYEFPLDSNWELPRSHLVLGATLGEGAFGRVVMAEVNNAIVAVKMVKEGHTDDDIASLVREMEVMKIIGRHINIINLLGCCSQNGPLYVIVEYAPHGNLKDFLYKNRPFGRDQDRDSSQPPPSPPAHVITEKDLIKFAHQIARGMDYLASRRCIHRDLAARNVLVSDDYVLKIADFGLARDIQSTDYYRKNTNGRLPIKWMAPESLQEKFYDSKSDVWSYGILLWEIMTYGQQPYPTIMSAEELYTYLMSGQRMEKPAKCSMNIYILMRQCWHFNADDRPPFTEIVEYMDKLLQTKEDYLDVDIANLDTPPSTSDEEEDETDNLQKWCNY,MAPPIT interaction score,[12]; MAPPIT configuration: N-C,-0.924
same,MAPPIT interaction score,[12]; MAPPIT configuration: N-N,-0.283
Nup107 (protein) MADSPFPRSSRSGLLRTTLNSSMPPQNLSHSLLILEKSNAEQNELSLMEDTGDDLDRGKSRMDVLFPQFFDVLQAQGNGQEAFEVIQSLTQVCRGVVEQLELEIDHGMGGEQGARQRESMLTWLRQEINTWRLLHALFYDRILLQTDRQADDEMQDGPTLGGSEKEVIQQLYALNATLREYQLVVDWLEACYDRGEQQNPLHAHDRMMAWENTLFQLENLQGAAFGKGHKIVTRLDPDAPVREKRPLHALDEEDNLRLSRAIFELIRAGRVDDGLKLCKHFGQTWRAAILEGWRLHEDPNFEQNVSVLHEKLPIEGNPRRDIWKRCAWMLADSKNYDEYSRATAGVFSGHLGSLKTLLHSNWHDLLWAHLKVQIDIRVESEIRGCCLKNYQPMPDDYWNGRMTMEQIFEELNVAKDASVRDFAQSQLGIIQRHLILDTCGELIQHMVRWVEKDTSQQSPHQLRFMAHIVLFLRQIGRVEQERQAEKIVAAYVEALIARGEPQLIAYYTASLSNPLQVQLYSRFLEQVEQKRPRELAVDAALQAGLDVEQITRVTVQNIRLAHQPLGEFGEPQSGEISAIDQRKISALEWLIHLPEQRGELLWQANAMIRTYLASSKVECMRQTFRMVPADIVQQLVSLYGSVDNIPPREECCLKEYLCYKAYLSGVDSFVEWNRLQQNRPKKPQTSHAASSQDNFTERMASERKEQAHRSEVVRWEHKVKEQAKQTIELLYNVLMFPDKGWLVDPFIAKLPENAVQLSWDHRLLQMEKLRSICIPEIALFLNEVMFKSGDFAGCVRLADEISSENRQLYKVYTKHKLAELLAKIADASLELLNSKLDPWGYPITT,MAPPIT interaction score,[13],0.235
spn-F (protein) MEASAAKITPMASSMSASGSTNSPSSEKMNYALQVALQTIKERCIQLQRRVASMEEENQQLREASSRSEGAPRANEIGVTGDVLSLKAQVSELQRQKEQLEEHIGMVSNENRRLWSRLSQISKDQQLNALPSSTDSRAQQNQNLVRSKTFTQHSPNPHLRQKMLSDGIKDLSLEEIALDDFGASSEELGYPYNLQKVEETTSEPDANVDAKRCLDGLQELRREAMKQQQELRSVMTLLENRIALKPCPECAQKTIKKPEMADKSLETDDSLTSELKNYESQHNGHNGTPPSQRINIIQEKIKADAADAMEKTCPMCGKQYSSQVSFNAFREHVEMHFIDDALELESENSIERQFEFVSHAVGDF,MAPPIT interaction score,[14],0.032
noi (protein) METLLEQQRRLHEERERLVKLMVDEHATKKPGEKERIHSEHRLKYLMELHHNSTSQLRDLYEDKDNERKAEIAALSGPNEFNEFYARLKQIKQFYKSHPAEVSVPLSVEFDEMIRVYNNPDDMSALVEFTDEEGGGRYLDLNECYELYLNLRSVEKLDYITYLMSFDHVFDIPRERKNREYRIYIETLNDYLHHFILRIQPLLDLEGELLKVELDFQRQWLMGTFPGFSIKETESALANTGAHLDLSAFSSWEELASLGLDRLKSALVALGLKCGGTLEERAQRLFSTKGKSTLDPALMAKKPSAKTASAQSREHERHKEIAQLEALLYKYADLLSEQRAATKENVQRKQARTGGERDDSDVEASESDNEDDPDADDVPYNPKNLPLGWDGKPIPYWLYKLHGLNISYNCEICGNFTYKGPKAFQRHFAEWRHAHGMRCLGIPNTAHFANVTQIEDAITLWEKLKSQKQSERWVADQEEEFEDSLGNVVNRKTFEDLKRQGLL,MAPPIT interaction score,[15],-0.019

# — the supplement of paper PMC10105736
